In the library only some 2.4% were active in any assay of this set; here they are far more common.
D2 PAM-1 = human D2 receptor positive allosteric modulation | P14416 | DiscoveRx D2 beta-arrestin cells, luminescence, 90 min; 100% = 57 uM dopamine signal | potentiation, % (test concentration not listed) | hit rate 0.23% among 360,000; in the data active = potentiation above about 50%; inconclusive = mostly about 30% to 49%
Target sequence (P14416 whole entry, looked up): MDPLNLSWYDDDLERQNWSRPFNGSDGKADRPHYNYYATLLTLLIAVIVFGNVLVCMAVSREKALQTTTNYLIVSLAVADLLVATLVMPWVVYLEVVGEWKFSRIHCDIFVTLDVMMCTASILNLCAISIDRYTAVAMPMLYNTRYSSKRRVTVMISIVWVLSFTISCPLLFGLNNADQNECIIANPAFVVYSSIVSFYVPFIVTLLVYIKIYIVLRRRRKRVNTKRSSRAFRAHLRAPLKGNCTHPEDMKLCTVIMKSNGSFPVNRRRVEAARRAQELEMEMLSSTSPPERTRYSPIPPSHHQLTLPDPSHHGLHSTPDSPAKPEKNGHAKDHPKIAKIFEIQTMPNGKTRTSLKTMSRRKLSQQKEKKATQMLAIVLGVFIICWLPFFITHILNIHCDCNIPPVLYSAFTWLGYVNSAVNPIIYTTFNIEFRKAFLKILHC
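PathHunter beta-arrestin assay in DiscoveRx D2 cells. Compounds were added with an EC20 of dopamine (50 nM final) for 90 min at 37 deg C. Luminescence was read 1 h after detection reagent, with 57 uM dopamine as the EC100 control.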
D2 antagonist = D2 dopamine receptor (human) antagonism; HEK293 TREx D2 cells, calcium flux, dopamine EC80; inhibition, % at 10 µM; hit rate 2% among 340,000; P14416; AID 485344; in the data active = inhibition above about 30%; inactive = below that, where a call was filed; also: 0% is about no effect
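Read-out: kinetic calcium fluorescence (1 cycle/s) in inducible HEK293 T-REx D2 cells after an EC80 dopamine addition that followed 180 s compound preincubation. Loss of the dopamine response indicates antagonism.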
D2 ag-1 = human D2 receptor agonism in beta-arrestin assay. DiscoveRx PathHunter D2 beta-arrestin, luminescence, 90 min; 100% = 57 uM dopamine signal. activation, % (concentration not given with the values). AID 624465. P14416. hit rate 0.084% among 360,000; in the data active = activation above about 40%; inconclusive = between about 15% and that limit
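Agonist mode: compounds alone added to overnight-plated D2 PathHunter cells for 90 min at 37 C, with 57 uM final dopamine (EC100) defining full response. Beta-arrestin recruitment detected by chemiluminescent reagent, read after 1 h at ambient temperature.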
D2 ag-2 = agonists of human D2 dopamine receptor; HEK293 T-REx D2 cells, calcium flux agonist mode; activation, % at 2 µM; hit rate 0.53% among 340,000;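 active = activation over 3 SD above normal in the single-dose calcium agonist read, cut at about 30% in these data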; also: 0% is about no effect
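Calcium-flux readout, 1 cycle/sec over 180 s following compound pin transfer, in inducible HEK293 Trex D2 cells (force-coupled); dopamine controls included. Positive calcium responses during this window marked compounds as potential agonists.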
D2 PAM-2 = positive allosteric modulators of human D2 dopamine receptor; potentiation, % at 10 µM; HEK293 T-REx D2, calcium flux, EC20 dopamine potentiation; AID 485347; hit rate 0.34% among 340,000;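 active = potentiation over 3 SD above the plate norm, cut at about 30% in these data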; also: 0% is about no effect
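Potentiation of an EC20 dopamine calcium response is measured in a force-coupled, tetracycline-inducible Hek293 Trex D2 line. Compound-only kinetic reads over 180 s flag agonists before dopamine addition.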
D3 arrestin ag = D3 receptor agonism confirmed, beta-arrestin readout. shares compounds with D2 ag-2. DiscoveRx D3 beta-arrestin cells, luminescence, 90 min. Potency, µM (titrated, usually from 76.9 µM), for inactives: at the top dose activation, actives largely listed as activators. hit rate 4% among 2,300. AID 720506;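 also: potency is read from the fitted curve at half-maximal effect; 100% = dopamine control response; nearly all actives have a fitted effect of over 70% in size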
D2 ag-3 = counter-screen for D3 agonists: human D2 dopamine receptor agonism; shares compounds with D2 ag-2; DiscoveRx PathHunter D2 beta-arrestin, luminescence, 90 min; response scale: percent relative to full dopamine signal; Potency, µM (series often up to 76.9 µM), inactives show at the top dose activation, actives largely listed as activators; hit rate 5.9% among 2,300; also: potency is read from the fitted curve at half-maximal effect; % of control where 0% means no effect; nearly all actives have a fitted effect of over 70% in size
* marks the source's active call; other numbers are inactive results. Unless noted, calls follow the shape of the dose curve; as a rule, active = well fitted activation curve with a large enough effect; inconclusive = small, poorly fitted or top-dose-only effect; inactive = flat fitted curve, though single readings scatter.

Results for Cn1c(N2CCN(c3ccccn3)CC2)nc2c1c(=O)n(Cc1ccccc1Cl)c(=O)n2C ?
D2 PAM-1: -16; D2 ag-1: -2

What do the screens show for `Oc1c(C(c2cccc(Cl)c2)N2CCOCC2)sc2nc(-c3ccco3)nn12` (centres undefined)?
D2 ag-2: 0

Results for COc1cccc(NC(=O)c2oc3ccccc3c2NC(=O)c2ccc(OC(C)C)cc2)c1 ?
D2 ag-2: 0; D2 PAM-2: -10

Results for Cc1noc(C)c1COc1ccc(C(=O)N(C)CCOc2ccccc2)cc1 ?
D2 PAM-1: -2; D2 antagonist: -22; D2 ag-1: 12; D2 ag-2: 0; D2 PAM-2: -26; D3 arrestin ag: -8%; D2 ag-3: 6%

What do the screens show for `CCN1C=CC2=C(C#N)C(N)C(C#N)(C#N)C(c3ccccc3C(F)(F)F)C2C1` (centres undefined)?
D2 PAM-1: -13; D2 antagonist: 14; D2 ag-1: -8; D2 ag-2: 3; D2 PAM-2: 14; D3 arrestin ag: -1%; D2 ag-3: -3%

How did CCOC(=O)C1CCN(Cc2cnc(NC(=O)OC)s2)CC1 do in these assays?
D2 PAM-1: -21; D2 antagonist: 18; D2 ag-1: 8; D2 ag-2: 60*; D2 PAM-2: -13; D3 arrestin ag: -2%; D2 ag-3: 8%

What do the screens show for `COc1ccc(-c2cn3nc(N4CCCC(C(=O)Nc5ccccc5OC)C4)sc3n2)cc1` (centres undefined)?
D2 ag-2: 4; D2 PAM-2: 2

Results for CC(COc1ccccc1)NC(C)C(O)c1ccc(O)cc1 (centres undefined) ?
D2 PAM-1: -21; D2 antagonist: 90*; D2 ag-1: 13; D2 ag-2: 77*; D2 PAM-2: -27; D3 arrestin ag: 2%; D2 ag-3: 16%

What do the screens show for `Cc1ccc2c(c1)C(O)(CC(=O)/C=C/C=C/c1ccccc1)C(=O)N2` (centres undefined)?
D2 PAM-1: -5; D2 antagonist: 45*; D2 ag-1: -1; D2 ag-2: 48*; D2 PAM-2: -11; D3 arrestin ag: -10%; D2 ag-3: -6%

What do the screens show for `CCOC(=O)Cc1csc(NC(=O)CN2CCN(c3ccccc3)CC2)n1`?
D2 PAM-1: 6; D2 antagonist: 15; D2 ag-1: 6; D2 ag-2: 5; D2 PAM-2: 9; D3 arrestin ag: 10%; D2 ag-3: 26%

How did CC(C)[C@H](NC(N)=O)C(=O)NCCc1ccc(Cl)cc1 do in these assays?
D2 PAM-1: -3; D2 antagonist: -4; D2 ag-1: -4; D2 ag-2: 0; D2 PAM-2: -2

Results for COc1ccc(CN2C(=O)C(C)N(C(=O)c3c(F)cccc3F)c3ccccc32)cc1 (centres undefined) ?
D2 PAM-1: -6; D2 antagonist: 23; D2 ag-1: -1; D2 ag-2: 0; D2 PAM-2: 2; D3 arrestin ag: 7%; D2 ag-3: -4%

How did Cc1cc(C)n2nc(C(=O)OCC(=O)Nc3ccc(C)c(F)c3)nc2n1 do in these assays?
D2 PAM-1: -6; D2 ag-1: 2

How did CC(C)(C)c1ccc(CN(Cc2ccco2)c2cnc(S(C)(=O)=O)nc2C(=O)Nc2ccc(F)cc2)cc1 do in these assays?
D2 PAM-2: 11

How did CC(C)c1ccc(NC(=O)C2(C)Cc3c(-c4ccccc4)ccnc3O2)cc1 (centres undefined) do in these assays?
D2 PAM-1: -11; D2 ag-1: -6

How did CN(c1ccc(C(=O)N2CCN(Cc3ccccc3)CC2)cc1)S(=O)(=O)c1ccccc1 do in these assays?
D2 PAM-1: 10; D2 antagonist: 61*; D2 ag-1: inconclusive; D2 ag-2: 67*; D2 PAM-2: -24; D3 arrestin ag: 2%; D2 ag-3: inconclusive

What do the screens show for `CC1(Cc2cn(CCC#N)c3ccccc23)OCCO1`?
D2 PAM-1: -5; D2 antagonist: -3; D2 ag-1: 0; D2 ag-2: 0; D2 PAM-2: -2

How did CC1CCCN(CCC(=O)c2ccc(Br)cc2)C1 (centres undefined) do in these assays?
D2 PAM-1: -50; D2 antagonist: 29; D2 ag-1: 0; D2 ag-2: -1; D2 PAM-2: -11

What do the screens show for `CCOc1cccc(-c2c(C(=O)N/N=C/c3ccsc3)nnn2-c2nonc2N)c1`?
D2 PAM-1: 0; D2 antagonist: 23; D2 ag-1: 0; D2 ag-2: 9; D2 PAM-2: 26; D3 arrestin ag: 2%; D2 ag-3: -3%

How did CC(=O)c1cccc(NC(=O)NCCc2c[nH]c3ccccc23)c1 do in these assays?
D2 PAM-1: -10; D2 antagonist: -6; D2 ag-1: -1; D2 ag-2: -1; D2 PAM-2: -6

How did CCOC(=O)c1ccccc1NC(=O)CSc1cn(CC(=O)N2CCCCC2)c2ccccc12 do in these assays?
D2 PAM-2: 1

Results for COCCN1C(=O)c2ccccc2C1c1nc2ccccc2[nH]1 (centres undefined) ?
D2 PAM-1: 0; D2 ag-1: -4

What do the screens show for `COc1ccc(CNC(=O)Cn2c(=O)oc3cc(S(=O)(=O)NCc4ccccc4)ccc32)cc1`?
D2 ag-2: 0; D2 PAM-2: -7

How did O=C(Cn1nnnc1-c1ccccc1F)Nc1ccc(F)c(F)c1 do in these assays?
D2 ag-2: -1; D2 PAM-2: -7

How did COc1ccc(OCCN2CCN(C(=O)c3ccc(OC)cc3)CC2)cc1 do in these assays?
D2 PAM-1: -7; D2 antagonist: 13; D2 ag-1: 3; D2 ag-2: 42*; D2 PAM-2: -10; D3 arrestin ag: 0.45µM*; D2 ag-3: 18%

Results for COc1ccc2oc(=O)c(C(=O)N3c4ccccc4CC3C)cc2c1 (centres undefined) ?
D2 PAM-1: 6; D2 ag-1: 11; D3 arrestin ag: -3%; D2 ag-3: 10%
